Six1-Eya2 blk: inhibitors of human Six1/Eya2 interaction; AID 651725; AlphaScreen GST-Six1/His-Eya2 binding, biochemical; active compounds read low; activity change, % (no concentration beside the values); Q15475+O00167; 360,000 compounds, 0.56% hits; in the data active means activity change below about -65%; inconclusive means mostly about -30% to -63%; further: on the % scale 0 is the no-effect control and ±100 the full control effect
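Compounds are tested against tagged Six1 and Eya2 proteins bridged by glutathione donor and nickel acceptor beads; after a one-hour incubation at 37 °C without light, AlphaScreen emission is recorded.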
CtBP-E1A blk: CtBP/E1A binding inhibition. AlphaScreen GST-E1A/His-CtBP binding, 1536-well; active compounds read low. activity change, % (test concentration not listed). 340,000 compounds, 0.49% hits. AID 651724; in the data active means activity change below about -65%; inconclusive means mostly about -30% to -63%; further: on the % scale 0 is the no-effect control and ±100 the full control effect
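In 5 uL wells, 23 nL compound meets equimolar GST-E1A and His-CtBP (5X stock 125 nM each) for 2 h, 37 °C. Beads (5X, 50 ug/mL) then 1 h, 37 °C, dark.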
JMJD2A Tudor inh: JMJD2A Tudor domain (human) inhibition; AID 504339; O75164; AlphaScreen JMJD2A-Tudor / H3K4me3 peptide binding; 390,000 compounds, 4.4% hits; Potency, µM (highest dose often 114 µM), inactives show at the highest dose activity change, negative = inhibition, usual class: inhibitors; further: potency means the concentration at half of the fitted maximal effect; on the % scale 0 is the no-effect control and ±100 the full control effect; nearly all actives have a fitted effect of over 50% in size
BAZ2B inh: BAZ2B (human) inhibition; Q9UIF8; AlphaScreen BAZ2B-H3K14Ac peptide displacement; Potency, µM (titrated, usually from 114 µM), without a hit: top-dose activity change, negative = inhibition, most hits filed as inhibitors; 360,000 compounds, 4.4% hits; AID 504333; further: potency means the concentration at half of the fitted maximal effect; on the % scale 0 is the no-effect control and ±100 the full control effect; nearly all actives have a fitted effect of over 60% in size
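AlphaScreen displacement of biotin-H3(5-23)K14Ac peptide (50 nM final) from BAZ2B (50 nM final) in PBS pH 7.4, 0.01% Tween-20; complex preformed 30 min RT, then compounds (top 110 uM) 30 min RT, beads 20 min dark.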
HP1b chromo inh: blocks HP1-beta chromodomain binding to methylated histone tails; 390,000 compounds, 0.56% hits; P83916; Potency, µM (doses to about 114 µM), inactives show at the highest dose activity change, negative = inhibition, usual class: inhibitors; AlphaScreen HP1-beta / biotin-H3K9me3 peptide binding; further: potency means the concentration at half of the fitted maximal effect; nearly all actives have a fitted effect of over 70% in size
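HP1-beta protein (50 nM final) preincubated 30 min at room temperature with biotinylated H3(1-18)K9me3 peptide (50 nM) in PBS pH 7.4, 0.01% Tween-20, then compound added for 30 min. AlphaScreen streptavidin donor/nickel chelate acceptor beads (10 ug/mL final), 30 min dark, luminescence read.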
G9a block: blocks human histone lysine methyltransferase G9a. G9a H3K9 monomethylation, AlphaScreen, 2 h. Potency, µM (highest dose often 102 µM), inactives show at the highest dose activity, negative = inhibition, hits mostly inhibitors. 350,000 compounds, 8.8% hits; further: potency means the concentration at half of the fitted maximal effect; on the % scale 0 is the no-effect control and ±100 the full control effect; nearly all actives have a fitted effect of over 75% in size
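Compounds were preincubated with 20 nM G9a for 15 min, after which biotinylated H3K9 peptide (500 nM) and SAM (20 uM) started a 2 h room-temperature reaction. Monomethylated product was quantified by antibody-based AlphaScreen chemiluminescence.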
Active calls of the source: *; [ ] = remark or other dose. An excerpt weighted towards active compounds, which were near 10% of everything screened. Unless noted, the call rests on the fitted dose curve; in most records, active means well fitted inhibition curve with a large enough effect; inconclusive means small, poorly fitted or top-dose-only effect; inactive means no such curve, though single readings can be large or run the other way.

Screening CC(=O)Nc1cc(NC(C)=O)cc(C(=O)OCC(=O)c2ccc3c(c2)OCO3)c1 returned Six1-Eya2 blk 15, CtBP-E1A blk 3, JMJD2A Tudor inh -25%, BAZ2B inh -27%, HP1b chromo inh 22% and G9a block 10µM*.
Screening N#Cc1cc([N+](=O)[O-])ccc1N1CCN(c2ccccc2O)CC1 returned Six1-Eya2 blk -27, CtBP-E1A blk 7, JMJD2A Tudor inh inconclusive, BAZ2B inh inconclusive, HP1b chromo inh -15% and G9a block inconclusive.
Screening O=[N+]([O-])c1cc(Br)cc(C=Nc2ccc3c(c2)OCO3)c1O returned Six1-Eya2 blk -1, JMJD2A Tudor inh inconclusive, BAZ2B inh 45µM*, HP1b chromo inh -13% and G9a block 45µM*.
CCCC(=O)C1=C(c2ccc(C)cc2)N(C(=O)CCC)n2cnnc2S1 was read as JMJD2A Tudor inh 41%, BAZ2B inh 43%, HP1b chromo inh 83% and G9a block 14%[59 µM].
`O=C(CSc1nncs1)Nc1cc(S(=O)(=O)N2CCOCC2)ccc1N1CCCC1` gave Six1-Eya2 blk 1, CtBP-E1A blk -7, JMJD2A Tudor inh -4%, BAZ2B inh -6%, HP1b chromo inh 26% and G9a block 35µM*.
`Cc1cccc(Nc2nc(C#N)nc(NC3CCCC3)n2)c1` gave JMJD2A Tudor inh 3%.
`Cc1nn(-c2cccc(Cl)c2)c2c1C(c1cccnc1)C(C#N)=C(N)O2` (stereo not given) gave Six1-Eya2 blk -4, CtBP-E1A blk 14, JMJD2A Tudor inh inconclusive, BAZ2B inh 50µM*, HP1b chromo inh -15% and G9a block 45µM*.
Screening Cc1nc(/C(=N/O)C(N)=O)cs1 returned Six1-Eya2 blk -13, CtBP-E1A blk -22, JMJD2A Tudor inh -15%[11.4 µM], BAZ2B inh 50µM*, HP1b chromo inh 9% and G9a block 13µM*.
S=c1[nH]nc(-c2ccc(Br)cc2)n1-c1ccc2c(c1)OCCO2 was read as Six1-Eya2 blk -7, CtBP-E1A blk 3, JMJD2A Tudor inh 71µM*, BAZ2B inh inconclusive, HP1b chromo inh 9% and G9a block 1.6µM*.
`CC1CN(C2CCN(S(=O)(=O)c3ccc(F)cc3)CC2)CC(C)O1` (stereo not given) gave Six1-Eya2 blk 23, CtBP-E1A blk 0, JMJD2A Tudor inh 2.8µM*, BAZ2B inh 32µM*, HP1b chromo inh inconclusive and G9a block 10µM*.
Screening Oc1c(Cl)c(Cl)c2ncccc2c1Cl returned Six1-Eya2 blk -14, CtBP-E1A blk 0, JMJD2A Tudor inh inconclusive and HP1b chromo inh inconclusive.
`CCOc1ccccc1N(C)C(=O)Cn1nc(Cc2ccncc2)c2ccccc2c1=O` gave JMJD2A Tudor inh -11%, BAZ2B inh -12%, HP1b chromo inh 31% and G9a block 2%[59 µM].
O=c1cc(O)n(-c2ccccc2F)c(=S)[nH]1 was read as Six1-Eya2 blk -3, CtBP-E1A blk -1, JMJD2A Tudor inh -31%, BAZ2B inh -10%, HP1b chromo inh -3% and G9a block 50µM*.
CC1(C)Cc2nc3sc(C(=O)NCCO)c(N)c3cc2CO1 was read as Six1-Eya2 blk 3, CtBP-E1A blk 10, JMJD2A Tudor inh -22%, BAZ2B inh 11%, HP1b chromo inh 18% and G9a block 11µM*.
Cc1ccc(CNC(=O)c2cc(Sc3ccc(F)cc3F)nc3ccccc23)cc1 was read as JMJD2A Tudor inh -24%, BAZ2B inh 0%, HP1b chromo inh 31% and G9a block -3%[59 µM].
Screening O=[N+]([O-])c1cc(Br)c(O)c(/C=N/Nc2nnnn2-c2cccc3ccccc23)c1 returned Six1-Eya2 blk inconclusive, CtBP-E1A blk -70*, JMJD2A Tudor inh 56µM*, BAZ2B inh 79µM*, HP1b chromo inh -13% and G9a block 7%[12.7 µM].
